# Results filed as inconclusive are left out. Calls of active or inactive are those of the source. Rule for the calls: active = hit-call score of the fitted dose curve at least 0.9, where 1 is the maximum; inconclusive = response in the unintended direction; inactive = score below 0.9.
# Key:
# [1] = target: Tyrosine-protein phosphatase non-receptor type 14 (Homo sapiens) (UniProt Q15678); assay: NVS_ENZ_hPTPN14: NovaScreen (NVS) Enzymatic Assay for human Protein Tyrosine Phosphatase Non-receptor Type 14 (PTPN14) (AID 2283206)
# Method in brief: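 Cell-free recombinant human PTPN14 with fluorescent substrate, read 0.5 h after dosing by fluorescence and electrophoretic mobility shift separating substrate from product. Primary screen at 25 uM in duplicate; hits run to 50 uM maximum; loss of signal versus DMSO.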
# [2] = target: human Protein Tyrosine Phosphatase Non-receptor Type 4 (PTPN4), PTPN4 (gene 5775) (UniProt P29074); assay: NVS_ENZ_hPTPN4: NovaScreen (NVS) Enzymatic Assay for human Protein Tyrosine Phosphatase Non-receptor Type 4 (PTPN4) (AID 2283208)
# Method in brief: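 Cell-free assay of PTPN4 expressed in Sf9 cells, using a fluorescent substrate with product separated by mobility shift; read 1.33 h after dosing. Single-point screen at 25 uM, then concentration-response up to 50 uM. Loss of signal relative to DMSO.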
# [3] = target: human Protein Tyrosine Phosphatase Non-receptor Type 9 (PTPN9), PTPN9 (gene 5780) (UniProt P43378); assay: NVS_ENZ_hPTPN9: NovaScreen (NVS) Enzymatic Assay for human Protein Tyrosine Phosphatase Non-receptor Type 9 (PTPN9) (AID 2283209)
# Method in brief: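 Sf9-expressed enzyme in a cell-free assay, fluorescence read 1.33 h after dosing with mobility-shift separation of substrate and product. Tested at 25 uM in duplicate, then up to 50 uM; signal loss versus DMSO.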
# [4] = target: human SRC Proto-Oncogene, Non-receptor Tyrosine Kinase (SRC), SRC (gene 6714) (UniProt P12931); assay: NVS_ENZ_hSRC: NovaScreen (NVS) Enzymatic Assay for human SRC Proto-Oncogene, Non-receptor Tyrosine Kinase (SRC) (AID 2283223)
# Method in brief: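 Cell-free kinase activity assay with fluorescent substrate, product separated by electrophoretic mobility shift, read 1 h after dosing. Duplicate single point at 25 uM, then concentration-response up to 50 uM; loss of signal versus DMSO.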
# [5] = target: human Tropomyosin Receptor Kinase A (TRKA), NTRK1 (gene 4914) (UniProt P04629); assay: NVS_ENZ_hTrkA: NovaScreen (NVS) Enzymatic Assay for human Tropomyosin Receptor Kinase A (TRKA) (AID 2283224)
# Chain of human Tropomyosin Receptor Kinase A (TRKA), NTRK1 (gene 4914) (P04629 whole entry, looked up): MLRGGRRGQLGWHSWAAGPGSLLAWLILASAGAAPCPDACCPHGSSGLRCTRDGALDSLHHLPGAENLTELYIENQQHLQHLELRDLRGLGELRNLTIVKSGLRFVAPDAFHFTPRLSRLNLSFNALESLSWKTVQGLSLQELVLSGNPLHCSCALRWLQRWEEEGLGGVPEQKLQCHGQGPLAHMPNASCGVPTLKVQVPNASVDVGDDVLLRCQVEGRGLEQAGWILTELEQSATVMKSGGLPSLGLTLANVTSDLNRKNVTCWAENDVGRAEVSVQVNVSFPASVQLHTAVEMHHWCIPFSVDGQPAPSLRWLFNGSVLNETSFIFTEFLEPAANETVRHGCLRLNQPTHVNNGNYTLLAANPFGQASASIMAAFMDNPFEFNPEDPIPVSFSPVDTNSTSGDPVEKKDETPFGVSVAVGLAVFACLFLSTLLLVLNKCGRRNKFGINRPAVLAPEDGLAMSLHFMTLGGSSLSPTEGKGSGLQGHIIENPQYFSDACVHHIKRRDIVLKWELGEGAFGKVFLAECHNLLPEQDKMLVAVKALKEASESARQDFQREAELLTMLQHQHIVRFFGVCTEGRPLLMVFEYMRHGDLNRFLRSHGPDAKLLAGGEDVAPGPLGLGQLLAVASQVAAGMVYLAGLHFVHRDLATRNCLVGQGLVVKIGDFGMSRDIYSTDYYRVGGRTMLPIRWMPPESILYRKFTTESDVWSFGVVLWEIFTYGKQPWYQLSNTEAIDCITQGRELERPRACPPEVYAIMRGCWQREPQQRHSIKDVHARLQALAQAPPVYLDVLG
# Method in brief: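 Recombinant human TrkA activity read after 1 h by fluorescence with electrophoretic mobility shift separating substrate and product. Primary screen in duplicate at 25 uM; actives were rerun in concentration-response up to 50 uM. Loss of signal versus DMSO.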
# [6] = target: human Tyrosine Protein Kinase Receptor Tie-2 (Tie2), TEK (gene 7010) (UniProt Q02763); assay: NVS_ENZ_hTie2: NovaScreen (NVS) Enzymatic Assay for human Tyrosine Protein Kinase Receptor Tie-2 (Tie2) (AID 2283225)
# Method in brief: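 Recombinant human Tie2 kinase activity was read cell-free by fluorescence with electrophoretic mobility shift, 1 hour after dosing. The screen used 25 uM in duplicate, then concentration-response up to 50 uM. Signal loss was scored against DMSO.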
# [7] = target: human Vascular Endothelial Growth Factor Receptor 3 (VEGFR3), FLT4 (gene 2324) (UniProt P35916); assay: NVS_ENZ_hVEGFR3: NovaScreen (NVS) Enzymatic Assay for human Vascular Endothelial Growth Factor Receptor 3 (VEGFR3) (AID 2283229)
# Chain of human Vascular Endothelial Growth Factor Receptor 3 (VEGFR3), FLT4 (gene 2324) (P35916 whole entry, looked up): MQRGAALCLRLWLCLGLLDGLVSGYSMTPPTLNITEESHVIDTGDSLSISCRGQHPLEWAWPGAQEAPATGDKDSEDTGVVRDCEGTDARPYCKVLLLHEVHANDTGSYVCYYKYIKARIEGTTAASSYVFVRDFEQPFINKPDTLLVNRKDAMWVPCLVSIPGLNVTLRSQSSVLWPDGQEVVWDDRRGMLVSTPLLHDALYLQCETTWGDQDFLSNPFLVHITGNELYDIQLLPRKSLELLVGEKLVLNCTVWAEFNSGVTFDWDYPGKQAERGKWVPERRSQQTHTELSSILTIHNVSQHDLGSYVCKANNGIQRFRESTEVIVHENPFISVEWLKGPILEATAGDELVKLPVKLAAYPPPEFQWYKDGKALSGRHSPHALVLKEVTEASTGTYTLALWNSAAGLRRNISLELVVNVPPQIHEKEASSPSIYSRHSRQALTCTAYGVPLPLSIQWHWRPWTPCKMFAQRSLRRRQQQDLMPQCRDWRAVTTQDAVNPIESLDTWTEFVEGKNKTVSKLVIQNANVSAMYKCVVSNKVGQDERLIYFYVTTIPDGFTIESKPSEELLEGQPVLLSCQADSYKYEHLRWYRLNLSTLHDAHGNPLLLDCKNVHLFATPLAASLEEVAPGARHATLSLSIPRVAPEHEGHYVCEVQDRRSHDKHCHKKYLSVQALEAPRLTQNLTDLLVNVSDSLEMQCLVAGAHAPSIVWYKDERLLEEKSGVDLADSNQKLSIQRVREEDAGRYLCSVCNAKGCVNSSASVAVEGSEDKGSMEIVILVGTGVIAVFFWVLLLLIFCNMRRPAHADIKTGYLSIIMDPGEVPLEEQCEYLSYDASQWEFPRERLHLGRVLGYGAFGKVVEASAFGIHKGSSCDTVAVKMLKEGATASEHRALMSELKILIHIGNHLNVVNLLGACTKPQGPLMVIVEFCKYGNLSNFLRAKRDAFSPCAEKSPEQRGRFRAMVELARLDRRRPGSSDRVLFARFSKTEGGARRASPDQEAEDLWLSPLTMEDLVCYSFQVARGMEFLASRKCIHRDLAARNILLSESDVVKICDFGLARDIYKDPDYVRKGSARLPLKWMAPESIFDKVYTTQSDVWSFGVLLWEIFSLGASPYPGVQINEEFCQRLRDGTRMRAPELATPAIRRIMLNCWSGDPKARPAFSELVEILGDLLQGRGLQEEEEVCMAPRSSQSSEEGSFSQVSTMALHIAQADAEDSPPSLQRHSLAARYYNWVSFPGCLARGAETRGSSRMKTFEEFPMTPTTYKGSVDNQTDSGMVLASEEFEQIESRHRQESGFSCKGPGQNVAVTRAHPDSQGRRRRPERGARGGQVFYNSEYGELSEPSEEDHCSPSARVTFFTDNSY
# Method in brief: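 Cell-free recombinant VEGFR3 kinase reaction with fluorescent substrate, read 1 h after dosing by electrophoretic mobility shift separation of substrate and product. Single-concentration duplicate screen at 25 uM, then concentration-response up to 50 uM; loss of activity versus DMSO.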
# [8] = target: human Protein Tyrosine Phosphatase Non-receptor Type 2 (PTPN2), PTPN2 (gene 5771) (UniProt P17706); assay: NVS_ENZ_hPTPN2: NovaScreen (NVS) Enzymatic Assay for human Protein Tyrosine Phosphatase Non-receptor Type 2 (PTPN2) (AID 2283207)
# Chain of human Protein Tyrosine Phosphatase Non-receptor Type 2 (PTPN2), PTPN2 (gene 5771) (P17706 whole entry, looked up): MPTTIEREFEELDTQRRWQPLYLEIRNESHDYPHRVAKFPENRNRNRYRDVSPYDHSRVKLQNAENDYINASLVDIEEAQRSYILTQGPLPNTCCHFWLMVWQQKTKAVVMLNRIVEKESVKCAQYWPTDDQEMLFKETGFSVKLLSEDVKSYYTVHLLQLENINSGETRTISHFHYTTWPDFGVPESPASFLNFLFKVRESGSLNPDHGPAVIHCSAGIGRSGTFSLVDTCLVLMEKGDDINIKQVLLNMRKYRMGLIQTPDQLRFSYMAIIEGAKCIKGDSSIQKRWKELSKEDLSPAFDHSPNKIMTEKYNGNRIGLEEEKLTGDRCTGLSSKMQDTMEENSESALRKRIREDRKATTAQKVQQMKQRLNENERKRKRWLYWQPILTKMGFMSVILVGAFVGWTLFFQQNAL
# Method in brief: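 Cell-free recombinant enzyme with fluorescent substrate, product separated by electrophoretic mobility shift; read 1 h after dosing. Primary screen single concentration (25 uM) in duplicate; actives followed in concentration series; loss of signal versus DMSO.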
# [9] = target: human Protein Tyrosine Phosphatase Non-receptor Type 6 (PTPN6), PTPN6 (gene 5777) (UniProt P29350); assay: NVS_ENZ_hPTPN6: NovaScreen (NVS) Enzymatic Assay for human Protein Tyrosine Phosphatase Non-receptor Type 6 (PTPN6) (AID 2283210)
# Method in brief: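 Cell-free assay with recombinant PTPN6 expressed in SF9 cells, fluorescent substrate, product separated from substrate by electrophoretic mobility shift; read 1.33 hours after dosing. Primary screen in duplicate at 25 uM, actives retested in concentration series; DMSO baseline.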
# [10] = target: human Protein Tyrosine Phosphatase Receptor Type C (PTPRC), PTPRC (gene 5788) (UniProt P08575); assay: NVS_ENZ_hPTPRC: NovaScreen (NVS) Enzymatic Assay for human Protein Tyrosine Phosphatase Receptor Type C (PTPRC) (AID 2283212)
# Method in brief: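 Yeast-extracted human PTPRC used in a cell-free colorimetric enzyme activity read-out, 1 h after dosing. Primary screen in duplicate at 25 uM; actives rerun in concentration-response up to 50 uM, DMSO as baseline.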
# [11] = target: rabbit Imidazoline 2 Central (I2C), CKB (gene 100009085) (UniProt P00567); assay: NVS_ENZ_rabI2C: NovaScreen (NVS) Enzymatic Assay for rabbit Imidazoline 2 Central (I2C) (AID 2283228)
# Method in brief: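 Rabbit brain membranes, cell-free; readout by filter-based scintillation counting 1.5 hours after dosing, loss of signal vs DMSO. Initial duplicate test at 25 uM, then concentration-response with 50 uM top concentration.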
# [12] = target: human Sirtuin 1 (SIRT1), SIRT1 (gene 23411) (UniProt Q96EB6); assay: NVS_ENZ_hSIRT1: NovaScreen (NVS) Enzymatic Assay for human Sirtuin 1 (SIRT1) (AID 2283219)
# Chain of human Sirtuin 1 (SIRT1), SIRT1 (gene 23411) (Q96EB6 whole entry, looked up): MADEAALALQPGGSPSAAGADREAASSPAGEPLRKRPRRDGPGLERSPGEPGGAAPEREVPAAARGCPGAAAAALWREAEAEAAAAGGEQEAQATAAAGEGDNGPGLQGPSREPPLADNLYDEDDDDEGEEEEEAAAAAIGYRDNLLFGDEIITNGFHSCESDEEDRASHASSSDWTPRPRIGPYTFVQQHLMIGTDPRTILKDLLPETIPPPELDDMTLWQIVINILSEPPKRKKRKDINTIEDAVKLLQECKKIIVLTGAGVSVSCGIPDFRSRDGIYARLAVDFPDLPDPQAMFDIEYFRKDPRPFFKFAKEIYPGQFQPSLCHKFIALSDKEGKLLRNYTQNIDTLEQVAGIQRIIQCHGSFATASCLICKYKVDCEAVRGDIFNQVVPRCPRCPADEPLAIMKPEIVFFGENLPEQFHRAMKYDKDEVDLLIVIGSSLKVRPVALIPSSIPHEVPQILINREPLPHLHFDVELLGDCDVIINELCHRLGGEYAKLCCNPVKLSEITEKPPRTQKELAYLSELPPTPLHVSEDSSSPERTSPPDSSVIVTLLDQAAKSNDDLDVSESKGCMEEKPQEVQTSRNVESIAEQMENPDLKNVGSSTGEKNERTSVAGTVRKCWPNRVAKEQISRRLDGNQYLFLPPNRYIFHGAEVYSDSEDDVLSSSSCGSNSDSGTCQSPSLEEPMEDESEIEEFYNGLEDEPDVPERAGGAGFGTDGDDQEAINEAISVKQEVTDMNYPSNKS
# Method in brief: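 Cell-free recombinant SIRT1 with a fluorescent substrate; substrate and product separated by electrophoretic mobility shift and read by fluorescence intensity, 1 h after dosing. Primary screen at 25 uM in duplicate; hits re-run in concentration-response up to 50 uM, relative to DMSO.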
# [13] = target: human Sirtuin 3 (SIRT3), SIRT3 (gene 23410) (UniProt Q9NTG7); assay: NVS_ENZ_hSIRT3: NovaScreen (NVS) Enzymatic Assay for human Sirtuin 3 (SIRT3) (AID 2283222)
# Chain of human Sirtuin 3 (SIRT3), SIRT3 (gene 23410) (Q9NTG7 whole entry, looked up): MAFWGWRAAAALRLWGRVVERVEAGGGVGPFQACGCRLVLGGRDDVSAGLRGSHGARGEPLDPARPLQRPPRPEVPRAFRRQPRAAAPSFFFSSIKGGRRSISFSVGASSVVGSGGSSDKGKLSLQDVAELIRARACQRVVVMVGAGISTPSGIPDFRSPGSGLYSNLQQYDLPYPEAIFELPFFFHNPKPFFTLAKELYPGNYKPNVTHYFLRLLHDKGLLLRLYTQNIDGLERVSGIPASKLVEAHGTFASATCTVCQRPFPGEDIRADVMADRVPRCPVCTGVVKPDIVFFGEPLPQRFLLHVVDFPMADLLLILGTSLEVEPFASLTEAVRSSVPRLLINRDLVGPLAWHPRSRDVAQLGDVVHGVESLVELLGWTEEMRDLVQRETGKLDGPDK
# Method in brief: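 Cell-free enzyme assay with recombinant protein and fluorescent substrate, product separated by electrophoretic mobility shift; read 1 hour after dosing. Screened in duplicate at 25 uM, then singleton concentration-response up to 50 uM; loss of signal versus DMSO.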
# [14] = target: human Protein Tyrosine Phosphatase Receptor Type F (PTPRF), PTPRF (gene 5792) (UniProt P10586); assay: NVS_ENZ_hPTPRF: NovaScreen (NVS) Enzymatic Assay for human Protein Tyrosine Phosphatase Receptor Type F (PTPRF) (AID 2283213)
# Method in brief: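 Cell-free fluorescence enzyme assay with recombinant protein and substrate; product separated by electrophoretic mobility shift. Read 1 h after dosing, single 25 uM duplicate screen, then concentration-response up to 50 uM; loss of signal vs DMSO.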
# [15] = target: human Sirtuin 2 (SIRT2), SIRT2 (gene 22933) (UniProt Q8IXJ6); assay: NVS_ENZ_hSIRT2: NovaScreen (NVS) Enzymatic Assay for human Sirtuin 2 (SIRT2) (AID 2283217)
# Chain of human Sirtuin 2 (SIRT2), SIRT2 (gene 22933) (Q8IXJ6 whole entry, looked up): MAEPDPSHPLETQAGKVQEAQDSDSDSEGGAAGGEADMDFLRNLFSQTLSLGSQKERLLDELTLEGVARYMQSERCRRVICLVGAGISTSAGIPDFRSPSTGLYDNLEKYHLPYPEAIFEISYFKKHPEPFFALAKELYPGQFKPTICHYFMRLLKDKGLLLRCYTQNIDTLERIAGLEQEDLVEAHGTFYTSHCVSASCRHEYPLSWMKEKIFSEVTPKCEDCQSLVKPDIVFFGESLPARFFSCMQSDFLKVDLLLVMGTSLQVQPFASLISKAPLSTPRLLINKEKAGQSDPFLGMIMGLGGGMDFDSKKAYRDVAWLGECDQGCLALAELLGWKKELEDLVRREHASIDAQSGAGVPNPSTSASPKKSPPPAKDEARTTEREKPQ
# Method in brief: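 Cell-free recombinant human SIRT2, fluorescent substrate with product separated by electrophoretic mobility shift, 1 hr. Screened in duplicate at 25 uM; hits rerun singly in concentration-response up to 50 uM, relative to DMSO.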
# [16] = target: human Protein Tyrosine Phosphatase Receptor Type M (PTPRM), PTPRM (gene 5797) (UniProt P28827); assay: NVS_ENZ_hPTPRM: NovaScreen (NVS) Enzymatic Assay for human Protein Tyrosine Phosphatase Receptor Type M (PTPRM) (AID 2283215)
# Method in brief: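 Cell-free recombinant PTPRM with fluorogenic substrate; product separated from substrate by electrophoretic mobility shift and read by fluorescence, 1.33 h after dosing. Primary screen single concentration (25 uM) in duplicate; actives retested in concentration series; loss of signal versus DMSO.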
# [17] = target: human Protein Tyrosine Phosphatase Receptor Type B (PTPRB), PTPRB (gene 5787) (UniProt P23467); assay: NVS_ENZ_hPTPRB: NovaScreen (NVS) Enzymatic Assay for human Protein Tyrosine Phosphatase Receptor Type B (PTPRB) (AID 2283211)
# Method in brief: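 Recombinant human PTPRB with a fluorescent substrate, product separated by electrophoretic mobility shift; read 1 h after dosing. Primary screen in duplicate at 25 uM; actives then retested in concentration series; loss of signal versus DMSO.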
# [18] = target: human Raf-1 Proto-Oncogene, serine/threonine Kinase (RAF1), RAF1 (gene 5894) (UniProt P04049); assay: NVS_ENZ_hRAF1: NovaScreen (NVS) Enzymatic Assay for human Raf-1 Proto-Oncogene, serine/threonine Kinase (RAF1) (AID 2283216)
# Chain of human Raf-1 Proto-Oncogene, serine/threonine Kinase (RAF1), RAF1 (gene 5894) (P04049 whole entry, looked up): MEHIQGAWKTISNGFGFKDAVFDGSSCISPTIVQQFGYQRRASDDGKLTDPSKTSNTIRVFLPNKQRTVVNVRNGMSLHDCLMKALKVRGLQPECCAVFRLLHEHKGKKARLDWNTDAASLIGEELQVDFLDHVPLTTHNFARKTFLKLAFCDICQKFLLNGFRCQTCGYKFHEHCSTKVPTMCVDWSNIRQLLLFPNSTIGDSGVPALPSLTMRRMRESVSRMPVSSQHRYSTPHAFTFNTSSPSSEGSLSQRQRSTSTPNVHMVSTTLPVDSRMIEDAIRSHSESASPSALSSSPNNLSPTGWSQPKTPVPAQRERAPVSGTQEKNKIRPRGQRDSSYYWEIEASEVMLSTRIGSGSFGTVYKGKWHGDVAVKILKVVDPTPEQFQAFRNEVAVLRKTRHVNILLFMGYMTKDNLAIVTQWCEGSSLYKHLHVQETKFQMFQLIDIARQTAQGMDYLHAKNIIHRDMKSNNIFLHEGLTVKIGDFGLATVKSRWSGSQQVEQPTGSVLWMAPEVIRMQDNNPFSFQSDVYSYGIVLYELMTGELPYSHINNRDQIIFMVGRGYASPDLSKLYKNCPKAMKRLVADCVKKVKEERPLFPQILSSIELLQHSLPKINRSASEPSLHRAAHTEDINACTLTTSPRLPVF
# Method in brief: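 Cell-free recombinant kinase with specific fluorescent substrate, product separated by electrophoretic mobility shift; read 1 h after dosing. Primary screen at 25 uM in duplicate; hits then run in concentration-response up to 50 uM, fitted as loss of signal versus DMSO.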
# [19] = target: human Rho Associated Coiled-coil Containing Protein Kinase 1 (ROCK1), ROCK1 (gene 6093) (UniProt Q13464); assay: NVS_ENZ_hROCK1: NovaScreen (NVS) Enzymatic Assay for human Rho Associated Coiled-coil Containing Protein Kinase 1 (ROCK1) (AID 2283214)
# Method in brief: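 Cell-free recombinant human ROCK1 activity assay; fluorescent substrate and product separated by electrophoretic mobility shift, read 1 h after dosing. Screened in duplicate at 25 uM; loss of signal versus DMSO baseline scored as inhibition.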
# [20] = target: human Vascular Endothelial Growth Factor Receptor 1 (VEGFR1), FLT1 (gene 2321) (UniProt P17948); assay: NVS_ENZ_hVEGFR1: NovaScreen (NVS) Enzymatic Assay for human Vascular Endothelial Growth Factor Receptor 1 (VEGFR1) (AID 2283226)
# Method in brief: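 Cell-free assay of recombinant human VEGFR1 kinase with substrate, measured 1 h after dosing; fluorescence with electrophoretic mobility-shift separation of substrate and product, referenced to DMSO; primary screen at 25 uM in duplicate, actives then run in concentration series.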
smiles,measurement,setting,value
CC1=C2C[C@H]3[C@@H](CC=C4C[C@@H](O)CC[C@@]43C)[C@@H]2CC[C@]12O[C@@H]1C[C@H](C)CN[C@H]1[C@H]2C,outcome,[1],inactive
same,AC50,[2],16 µM (active)
same,outcome,[3],inactive
same,outcome,[4],inactive
same,outcome,[5],inactive
same,outcome,[6],inactive
same,outcome,[7],inactive
Cc1cc(O)ccc1Cl,outcome,[8],inactive
same,outcome,[3],inactive
same,outcome,[9],inactive
CCOCCOC(C)=O,outcome,[9],inactive
O=C(O)C(F)(F)C(F)(F)C(F)(F)C(F)(F)C(F)(F)C(F)(F)C(F)(F)C(F)(F)C(F)(F)F,AC50,[10],15.8 µM (active)
CCCCCCCCCC[N+](C)(C)CCCCCCCCCC,AC50,[11],11.8 µM (active)
c1cc2ccc3cccc4ccc(c1)c2c34,outcome,[12],inactive
same,outcome,[13],inactive
same,outcome,[7],inactive
C1CC2OC2CC1C1CO1 (centres undefined),outcome,[3],inactive
same,outcome,[9],inactive
C=CC(N)=O,outcome,[14],inactive
CCCN(CCC)N=O,outcome,[13],inactive
same,outcome,[5],inactive
same,outcome,[6],inactive
CCCCCCOC(=O)c1ccccc1C(=O)OCCCCCC,outcome,[15],inactive
Cc1cc2c3c(c1)C(c1ccccc1)=N[C@@H](NC(=O)c1ccncc1)C(=O)N3CC2,outcome,[16],inactive
same,outcome,[15],inactive
same,outcome,[13],inactive
same,outcome,[6],inactive
O=C(O)C(F)(F)C(F)(F)C(F)(F)C(F)(F)C(F)(F)F,outcome,[8],inactive
same,outcome,[2],inactive
same,outcome,[3],inactive
same,outcome,[17],inactive
same,outcome,[18],inactive
same,outcome,[7],inactive
CCC(C)c1cc([N+](=O)[O-])cc([N+](=O)[O-])c1O (centres undefined),AC50,[10],25 µM (active)
CC#Cc1cc(C)nc(Nc2ccccc2)n1,outcome,[19],inactive
Oc1ccc(Cl)cc1Cl,outcome,[14],inactive
O=C(O)C(F)(F)C(F)(F)C(F)(F)C(F)(F)C(F)(F)C(F)(F)C(F)(F)C(F)(F)F,AC50,[3],25 µM (active)
same,outcome,[17],inactive
same,outcome,[14],inactive
same,outcome,[16],inactive
same,outcome,[18],inactive
same,outcome,[12],inactive
same,outcome,[5],inactive
same,AC50,[6],6.63 µM (active)
same,outcome,[20],inactive
same,outcome,[7],inactive
CC(C)C(=O)OCC(C)(C)C(OC(=O)C(C)C)C(C)C (centres undefined),outcome,[8],inactive
same,outcome,[2],inactive
same,outcome,[16],inactive
same,outcome,[18],inactive
same,outcome,[20],inactive
O=S(=O)(O)C(F)(F)C(F)(F)C(F)(F)C(F)(F)C(F)(F)C(F)(F)F,outcome,[14],inactive
same,outcome,[16],inactive
same,AC50,[15],11.4 µM (active)
same,outcome,[12],inactive
same,outcome,[6],inactive
Oc1ccc(C(c2ccc(O)cc2)(C(F)(F)F)C(F)(F)F)cc1,outcome,[18],inactive
same,AC50,[15],25 µM (active)
same,AC50,[12],38.7 µM (active)
same,AC50,[13],42.9 µM (active)
same,AC50,[6],36.3 µM (active)
Clc1ccc(C(c2ccccc2Cl)C(Cl)(Cl)Cl)cc1 (centres undefined),outcome,[6],inactive
same,outcome,[7],inactive
Nn1cnnc1,outcome,[9],inactive
Cc1cccc([N+](=O)[O-])c1,outcome,[18],inactive
same,outcome,[15],inactive
ClC1=C(Cl)[C@]2(Cl)[C@@H]3[C@@H]4C[C@@H]([C@H]5O[C@@H]45)[C@@H]3[C@@]1(Cl)C2(Cl)Cl,outcome,[20],inactive
CN(C)c1nc(=O)n(C2CCCCC2)c(=O)n1C,outcome,[2],inactive
same,AC50,[11],9.76 µM (active)

# From PubChem BioAssay (EPA / NIEHS)
